Key:
[1] = biological target: Mitogen-activated protein kinase kinase kinase kinase 4 (Homo sapiens) (UniProt O95819); details: at 1 µM;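 further: reported figure is an averaged inhibition value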
[2] = biological target: Dual specificity mitogen-activated protein kinase kinase 1 (Homo sapiens) (UniProt Q02750); details: at 0.1 µM
[3] = biological target: Dual specificity mitogen-activated protein kinase kinase 1 (Homo sapiens) (UniProt Q02750); details: at 1 µM
[4] = biological target: Misshapen-like kinase 1 (Homo sapiens) (UniProt Q8N4C8); details: at 0.1 µM
Chain of Misshapen-like kinase 1 (Homo sapiens) (Q8N4C8 whole entry, looked up): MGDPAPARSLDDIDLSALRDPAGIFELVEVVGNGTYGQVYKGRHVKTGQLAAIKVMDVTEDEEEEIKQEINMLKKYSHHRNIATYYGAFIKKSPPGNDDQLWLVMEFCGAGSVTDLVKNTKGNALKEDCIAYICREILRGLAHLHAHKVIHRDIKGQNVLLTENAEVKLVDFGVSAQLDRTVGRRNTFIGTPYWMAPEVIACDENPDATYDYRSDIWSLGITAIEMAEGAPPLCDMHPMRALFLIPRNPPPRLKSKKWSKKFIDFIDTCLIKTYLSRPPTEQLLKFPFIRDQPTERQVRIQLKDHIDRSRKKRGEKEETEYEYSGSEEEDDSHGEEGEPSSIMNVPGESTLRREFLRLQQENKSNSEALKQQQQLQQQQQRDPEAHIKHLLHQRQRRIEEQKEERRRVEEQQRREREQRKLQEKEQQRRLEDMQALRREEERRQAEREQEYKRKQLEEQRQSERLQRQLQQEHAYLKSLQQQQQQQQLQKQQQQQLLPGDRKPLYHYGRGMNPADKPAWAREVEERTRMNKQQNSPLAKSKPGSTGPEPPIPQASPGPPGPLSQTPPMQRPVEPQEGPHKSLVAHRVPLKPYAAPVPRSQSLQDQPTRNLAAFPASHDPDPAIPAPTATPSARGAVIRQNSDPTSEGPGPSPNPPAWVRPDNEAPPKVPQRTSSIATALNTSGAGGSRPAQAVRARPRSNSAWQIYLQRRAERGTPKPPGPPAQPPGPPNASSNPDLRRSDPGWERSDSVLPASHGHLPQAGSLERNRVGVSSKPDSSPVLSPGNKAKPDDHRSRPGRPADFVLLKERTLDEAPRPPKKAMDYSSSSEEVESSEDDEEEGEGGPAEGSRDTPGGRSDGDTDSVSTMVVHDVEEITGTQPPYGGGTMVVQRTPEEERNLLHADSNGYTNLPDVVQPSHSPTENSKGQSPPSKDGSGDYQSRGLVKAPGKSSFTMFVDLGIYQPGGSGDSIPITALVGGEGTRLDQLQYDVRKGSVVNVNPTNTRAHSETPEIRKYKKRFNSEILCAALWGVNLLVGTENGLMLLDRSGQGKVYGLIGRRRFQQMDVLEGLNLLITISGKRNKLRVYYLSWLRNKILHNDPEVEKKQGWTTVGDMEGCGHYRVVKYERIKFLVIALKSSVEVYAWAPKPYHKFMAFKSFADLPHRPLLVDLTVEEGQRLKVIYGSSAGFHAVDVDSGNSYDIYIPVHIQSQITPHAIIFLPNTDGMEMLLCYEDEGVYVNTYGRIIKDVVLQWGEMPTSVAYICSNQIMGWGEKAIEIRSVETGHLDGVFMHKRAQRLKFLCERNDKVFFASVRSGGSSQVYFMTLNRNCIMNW

[5] = biological target: Misshapen-like kinase 1 (Homo sapiens) (UniProt Q8N4C8); details: at 1 µM
[6] = biological target: T1, Serine/threonine-protein kinase 4 (Homo sapiens) (UniProt Q13043); details: at 0.1 µM
T1 sequence (whole entry): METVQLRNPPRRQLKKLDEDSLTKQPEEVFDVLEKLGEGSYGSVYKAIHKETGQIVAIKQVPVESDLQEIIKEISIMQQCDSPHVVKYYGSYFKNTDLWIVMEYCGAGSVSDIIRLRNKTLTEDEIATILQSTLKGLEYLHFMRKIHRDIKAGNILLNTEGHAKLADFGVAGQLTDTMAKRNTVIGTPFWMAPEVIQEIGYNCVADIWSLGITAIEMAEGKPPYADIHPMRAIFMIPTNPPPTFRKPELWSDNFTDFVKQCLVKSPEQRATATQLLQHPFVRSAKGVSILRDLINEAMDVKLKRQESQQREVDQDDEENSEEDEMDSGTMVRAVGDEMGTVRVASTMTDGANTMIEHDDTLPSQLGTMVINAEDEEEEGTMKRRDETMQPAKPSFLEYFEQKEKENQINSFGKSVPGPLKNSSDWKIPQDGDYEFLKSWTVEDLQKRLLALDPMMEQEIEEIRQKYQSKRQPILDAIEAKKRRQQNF

[7] = biological target: T1, Serine/threonine-protein kinase 4 (Homo sapiens); details: at 1 µM
[8] = biological target: T2, Serine/threonine-protein kinase 3 (Homo sapiens) (UniProt Q13188); details: at 0.1 µM
T2 sequence (whole entry): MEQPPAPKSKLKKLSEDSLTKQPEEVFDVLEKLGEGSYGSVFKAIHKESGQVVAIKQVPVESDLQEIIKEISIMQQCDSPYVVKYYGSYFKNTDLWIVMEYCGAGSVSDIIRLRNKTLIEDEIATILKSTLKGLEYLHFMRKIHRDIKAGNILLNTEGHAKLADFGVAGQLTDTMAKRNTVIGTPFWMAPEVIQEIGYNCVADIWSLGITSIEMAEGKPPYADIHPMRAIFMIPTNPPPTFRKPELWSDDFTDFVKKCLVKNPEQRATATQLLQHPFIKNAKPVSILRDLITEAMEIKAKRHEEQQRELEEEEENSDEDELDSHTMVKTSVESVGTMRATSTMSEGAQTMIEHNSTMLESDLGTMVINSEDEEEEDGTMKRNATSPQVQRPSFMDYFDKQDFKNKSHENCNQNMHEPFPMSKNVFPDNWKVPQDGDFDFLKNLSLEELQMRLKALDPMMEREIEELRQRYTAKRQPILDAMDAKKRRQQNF

[9] = biological target: T2, Serine/threonine-protein kinase 3 (Homo sapiens); details: at 1 µM
[10] = biological target: Serine/threonine-protein kinase 26 (Homo sapiens) (UniProt Q9P289); details: at 0.1 µM
Chain of Serine/threonine-protein kinase 26 (Homo sapiens) (Q9P289 2-416 limits assumed): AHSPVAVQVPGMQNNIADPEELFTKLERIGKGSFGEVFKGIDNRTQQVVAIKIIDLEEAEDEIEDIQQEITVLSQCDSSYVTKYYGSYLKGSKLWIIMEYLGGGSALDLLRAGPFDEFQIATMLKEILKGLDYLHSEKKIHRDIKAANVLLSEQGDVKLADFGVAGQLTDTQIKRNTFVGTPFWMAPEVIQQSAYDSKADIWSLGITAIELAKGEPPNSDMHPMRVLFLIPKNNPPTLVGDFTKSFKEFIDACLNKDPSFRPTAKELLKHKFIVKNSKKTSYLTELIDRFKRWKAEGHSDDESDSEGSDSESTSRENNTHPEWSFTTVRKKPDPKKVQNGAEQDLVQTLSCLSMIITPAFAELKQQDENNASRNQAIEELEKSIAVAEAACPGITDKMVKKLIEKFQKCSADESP

Chain of Mitogen-activated protein kinase kinase kinase kinase 4 (Homo sapiens) (O95819 2-1239 limits assumed): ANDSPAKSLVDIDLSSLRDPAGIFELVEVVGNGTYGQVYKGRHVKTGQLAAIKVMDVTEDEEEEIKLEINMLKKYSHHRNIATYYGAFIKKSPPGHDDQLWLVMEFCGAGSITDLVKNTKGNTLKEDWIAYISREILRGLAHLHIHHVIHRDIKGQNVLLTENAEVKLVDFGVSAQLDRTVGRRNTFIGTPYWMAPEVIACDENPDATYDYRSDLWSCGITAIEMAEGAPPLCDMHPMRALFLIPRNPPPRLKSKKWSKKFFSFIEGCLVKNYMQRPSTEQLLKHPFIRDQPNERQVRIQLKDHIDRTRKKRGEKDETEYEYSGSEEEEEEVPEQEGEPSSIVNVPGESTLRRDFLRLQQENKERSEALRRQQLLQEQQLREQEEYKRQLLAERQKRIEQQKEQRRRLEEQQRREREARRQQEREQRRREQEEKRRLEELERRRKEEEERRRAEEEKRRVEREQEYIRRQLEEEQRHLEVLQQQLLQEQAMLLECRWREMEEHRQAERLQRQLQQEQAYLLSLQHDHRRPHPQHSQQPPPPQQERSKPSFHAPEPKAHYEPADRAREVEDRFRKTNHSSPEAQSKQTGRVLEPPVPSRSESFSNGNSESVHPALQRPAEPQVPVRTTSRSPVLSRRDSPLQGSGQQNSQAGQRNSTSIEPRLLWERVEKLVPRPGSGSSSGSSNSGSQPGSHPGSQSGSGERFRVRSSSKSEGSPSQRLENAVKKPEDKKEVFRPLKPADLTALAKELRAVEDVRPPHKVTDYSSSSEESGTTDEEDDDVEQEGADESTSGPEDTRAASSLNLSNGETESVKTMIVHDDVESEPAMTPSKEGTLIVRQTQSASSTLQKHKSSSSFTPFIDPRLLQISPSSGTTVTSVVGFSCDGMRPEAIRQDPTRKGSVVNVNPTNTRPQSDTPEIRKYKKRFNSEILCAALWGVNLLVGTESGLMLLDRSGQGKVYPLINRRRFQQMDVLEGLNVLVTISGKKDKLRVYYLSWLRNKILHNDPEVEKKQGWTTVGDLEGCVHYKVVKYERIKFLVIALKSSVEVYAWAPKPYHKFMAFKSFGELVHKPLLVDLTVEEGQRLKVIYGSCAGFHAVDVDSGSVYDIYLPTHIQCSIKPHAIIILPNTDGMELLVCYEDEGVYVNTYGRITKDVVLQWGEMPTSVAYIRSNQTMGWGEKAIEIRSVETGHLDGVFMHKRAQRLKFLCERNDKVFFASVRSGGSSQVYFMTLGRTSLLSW
Chain of Dual specificity mitogen-activated protein kinase kinase 1 (Homo sapiens) (Q02750 whole entry): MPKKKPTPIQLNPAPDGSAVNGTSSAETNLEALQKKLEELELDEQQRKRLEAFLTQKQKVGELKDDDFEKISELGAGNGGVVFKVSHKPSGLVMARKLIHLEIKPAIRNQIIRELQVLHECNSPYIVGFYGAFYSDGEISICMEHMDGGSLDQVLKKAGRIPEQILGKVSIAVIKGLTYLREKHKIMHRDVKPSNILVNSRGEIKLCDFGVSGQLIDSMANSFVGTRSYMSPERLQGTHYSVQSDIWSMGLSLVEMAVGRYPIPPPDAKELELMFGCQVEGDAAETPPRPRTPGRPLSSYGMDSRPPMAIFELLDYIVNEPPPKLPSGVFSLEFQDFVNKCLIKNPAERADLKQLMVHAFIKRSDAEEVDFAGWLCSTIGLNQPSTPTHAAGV

Q: For `CC1=C(C(=O)Nc2ccc3[nH]ncc3c2)C(c2ccc(Cl)c(Cl)c2)CC(=O)N1` (stereo not given), which inhibition [1] is on record?
A: 3.96%

Q: And the inhibition [2]?
A: 4.74%

Q: What about the inhibition [3] of the same compound?
A: 30.5%

Q: And the inhibition [4]?
A: 1.68%

Q: What about the inhibition [5] of the same compound?
A: 1.98%

Q: What about the inhibition [6] of the same compound?
A: 1.25%

Q: And the inhibition [7]?
A: 4.28%

Q: What about the inhibition [8] of the same compound?
A: 1.27%

Q: And the inhibition [9]?
A: 2.63%

Q: And the inhibition [10]?
A: -1.2%

Q: With `CC(=O)Nc1cccc(C#Cc2cncnc2Nc2ccc(OCc3cccc(F)c3)c(Cl)c2)n1` as the compound, how does the inhibition [1] read?
A: 8.1%

Q: And the inhibition [2]?
A: -0.39%

Q: What about the inhibition [3] of the same compound?
A: -1.7%

Q: What about the inhibition [4] of the same compound?
A: 0.33%

Q: And the inhibition [5]?
A: 10.7%

Q: What about the inhibition [6] of the same compound?
A: 4%

Q: And the inhibition [7]?
A: 7.41%

Q: And the inhibition [8]?
A: 3.99%

Q: What about the inhibition [9] of the same compound?
A: 8.13%

Q: What about the inhibition [10] of the same compound?
A: 2.55%

Q: Which results are given for `CCCN1CCC=C(c2ccc(Nc3nc(Nc4ccccc4C(N)=O)c4cc[nH]c4n3)c(C)c2)C1`?
A: inhibition [1]: 65.3%; inhibition [2]: 7.02%; inhibition [3]: 28.7%; inhibition [4]: 14.8%; inhibition [5]: 55.2%; inhibition [6]: 9.53%; inhibition [7]: 42.5%; inhibition [8]: 5.37%; inhibition [9]: 21.2%; inhibition [10]: -2.63%

Q: What does the source list for `CCn1c(-c2nonc2N)nc2c(C#CC(C)(C)O)nc(CN3CCCC3)cc21`?
A: inhibition [1]: 1.37%; inhibition [2]: 0.73%; inhibition [3]: -0.46%; inhibition [4]: 2.4%; inhibition [5]: 0.35%; inhibition [6]: -1.15%; inhibition [7]: 0.25%; inhibition [8]: -2.44%; inhibition [9]: -2.27%; inhibition [10]: -0.36%

Q: For `COc1ccc(-c2coc3ncnc(N)c23)cc1`, which inhibition [1] is on record?
A: 10.2%

Q: What about the inhibition [2] of the same compound?
A: 5.34%

Q: And the inhibition [3]?
A: 5.29%

Q: What about the inhibition [4] of the same compound?
A: 12.5%

Q: And the inhibition [5]?
A: 8.75%

Q: And the inhibition [6]?
A: 7.11%

Q: What about the inhibition [7] of the same compound?
A: 8.23%

Q: What about the inhibition [8] of the same compound?
A: 6.08%

Q: What about the inhibition [9] of the same compound?
A: 6.94%

Q: What about the inhibition [10] of the same compound?
A: -0.2%

Q: Which inhibition [1] does the source give for `COc1ccccc1Nc1ncc(-c2ccccc2)o1` here?
A: 26.2%

Q: What about the inhibition [2] of the same compound?
A: 4.67%

Q: What about the inhibition [3] of the same compound?
A: 3.89%

Q: What about the inhibition [4] of the same compound?
A: 6.62%

Q: What about the inhibition [5] of the same compound?
A: 17.3%

Q: And the inhibition [6]?
A: 3.93%

Q: And the inhibition [7]?
A: 5.16%

Q: And the inhibition [8]?
A: 6.13%

Q: What about the inhibition [9] of the same compound?
A: 7.36%

Q: What about the inhibition [10] of the same compound?
A: -1.34%

Q: For `CS(=O)(=O)CCNCc1ccc(-c2ccc3ncnc(Nc4ccc(OCc5ccccc5)c(Cl)c4)c3c2)o1`, which inhibition [1] is on record?
A: 3.37%

Q: What about the inhibition [2] of the same compound?
A: 1.17%

Q: And the inhibition [3]?
A: 1.86%

Q: And the inhibition [4]?
A: 1.93%

Q: What about the inhibition [5] of the same compound?
A: 1.65%

Q: What about the inhibition [6] of the same compound?
A: 0.89%

Q: And the inhibition [7]?
A: 2.54%

Q: And the inhibition [8]?
A: -1.21%

Q: What about the inhibition [9] of the same compound?
A: 0.47%

Q: What about the inhibition [10] of the same compound?
A: 0.75%

Q: For `COc1ccc(COc2ccc(Cc3cnc(N)nc3N)cc2OC)cc1`, which inhibition [1] is on record?
A: 6.03%

Q: What about the inhibition [2] of the same compound?
A: 1.66%

Q: And the inhibition [3]?
A: 0.97%

Q: And the inhibition [4]?
A: 0.71%

Q: And the inhibition [5]?
A: 4.81%

Q: What about the inhibition [6] of the same compound?
A: 4.51%

Q: And the inhibition [7]?
A: 4.23%

Q: What about the inhibition [8] of the same compound?
A: 3.88%

Q: What about the inhibition [9] of the same compound?
A: 3.04%

Q: What about the inhibition [10] of the same compound?
A: 3.22%

Q: How did the inhibition [1] turn out when `CS(=O)(=O)CCNCc1nc(-c2ccc3ncnc(Nc4ccc(F)c(Cl)c4)c3c2)cs1` was run?
A: 4.84%

Q: What about the inhibition [2] of the same compound?
A: 1.19%

Q: What about the inhibition [3] of the same compound?
A: 2.66%

Q: And the inhibition [4]?
A: 2.93%

Q: What about the inhibition [5] of the same compound?
A: 3.2%

Q: What about the inhibition [6] of the same compound?
A: 4.8%

Q: What about the inhibition [7] of the same compound?
A: 6.35%

Q: What about the inhibition [8] of the same compound?
A: 5.67%

Q: And the inhibition [9]?
A: 4.59%

Q: What about the inhibition [10] of the same compound?
A: 2.56%

Q: What does the source list for `CNC(=O)c1cncc(/C=C/c2c(Cl)cccc2Cl)c1`?
A: inhibition [1]: 23%; inhibition [2]: 1.66%; inhibition [3]: 1.76%; inhibition [4]: 7.96%; inhibition [5]: 19.3%; inhibition [6]: 3.04%; inhibition [7]: 7.53%; inhibition [8]: 4.32%; inhibition [9]: 8.47%; inhibition [10]: -1.2%

Q: Which results are given for `[O-][S+]1CCN(Cc2ccc(-c3ccc4ncnc(Nc5ccc(OCc6ccccc6)c(F)c5)c4c3)o2)CC1`?
A: inhibition [1]: -0.28%; inhibition [2]: 2.4%; inhibition [3]: 3.03%; inhibition [4]: 4.17%; inhibition [5]: 1.42%; inhibition [6]: 2.61%; inhibition [7]: 2.36%; inhibition [8]: 2.82%; inhibition [9]: 3.06%; inhibition [10]: -0.81%

Q: `O=C1NC(=O)C(c2ccc(Cl)cc2)=C1Nc1ccc(Cl)c(C(=O)O)c1` was tested. Which inhibition [1] did it give?
A: 0.73%

Q: What about the inhibition [2] of the same compound?
A: -2.44%

Q: And the inhibition [3]?
A: -3.36%

Q: And the inhibition [4]?
A: -0.82%

Q: What about the inhibition [5] of the same compound?
A: -0.69%

Q: And the inhibition [6]?
A: -1.86%

Q: What about the inhibition [7] of the same compound?
A: -3.6%

Q: And the inhibition [8]?
A: -2.71%

Q: And the inhibition [9]?
A: -2.5%

Q: And the inhibition [10]?
A: -0.06%

Q: For `O=C1NC(=O)C(N2CCc3ccccc32)=C1c1ccc(Cl)cc1`, which inhibition [1] is on record?
A: 9.97%

Q: And the inhibition [2]?
A: 5.02%

Q: And the inhibition [3]?
A: 5.22%

Q: What about the inhibition [4] of the same compound?
A: 5.14%

Q: What about the inhibition [5] of the same compound?
A: 10.3%

Q: What about the inhibition [6] of the same compound?
A: 6.36%

Q: What about the inhibition [7] of the same compound?
A: 7.67%

Q: And the inhibition [8]?
A: 6.26%

Q: And the inhibition [9]?
A: 7.91%

Q: What about the inhibition [10] of the same compound?
A: -1.31%

Q: Which inhibition [1] does the source give for `NS(=O)(=O)c1ccc(N/N=C2\C(=O)Nc3ccc(C(=O)NCCc4c[nH]cn4)cc32)cc1` here?
A: 40%

Q: And the inhibition [2]?
A: 6.81%

Q: What about the inhibition [3] of the same compound?
A: 16.3%

Q: What about the inhibition [4] of the same compound?
A: 11.2%

Q: And the inhibition [5]?
A: 32.6%

Q: And the inhibition [6]?
A: 56.3%

Q: What about the inhibition [7] of the same compound?
A: 86.7%

Q: What about the inhibition [8] of the same compound?
A: 46.5%

Q: What about the inhibition [9] of the same compound?
A: 83.5%

Q: And the inhibition [10]?
A: -0.45%

Q: Which results are given for `CCc1cccc(NC(=O)Nc2ccc(Oc3ccc4nc(NC(=O)OC)[nH]c4c3)cc2)c1`?
A: inhibition [1]: 3.37%; inhibition [2]: 1.28%; inhibition [3]: 1.44%; inhibition [4]: 3.46%; inhibition [5]: 3.01%; inhibition [6]: 3.69%; inhibition [7]: 8.88%; inhibition [8]: 5.1%; inhibition [9]: 4.89%; inhibition [10]: 2.48%

Q: For `CS(=O)(=O)CCN(CC#N)Cc1ccc(-c2ccc3ncnc(Nc4ccc(OCc5cccc(F)c5)c(Cl)c4)c3c2)o1`, which inhibition [1] is on record?
A: 5%

Q: What about the inhibition [2] of the same compound?
A: 2.47%

Q: What about the inhibition [3] of the same compound?
A: 0.44%

Q: What about the inhibition [4] of the same compound?
A: 3.04%

Q: And the inhibition [5]?
A: 3.9%

Q: And the inhibition [6]?
A: 0.41%

Q: And the inhibition [7]?
A: 0.1%

Q: And the inhibition [8]?
A: 0.67%

Q: What about the inhibition [9] of the same compound?
A: 1.66%

Q: What about the inhibition [10] of the same compound?
A: -1.31%

Q: `COC(=O)Nc1nc2cc(Oc3cccc(NC(=O)Nc4cc(C(F)(F)F)ccc4F)c3)ccc2[nH]1` was tested. Which inhibition [1] did it give?
A: 4.32%

Q: What about the inhibition [2] of the same compound?
A: 0.59%

Q: What about the inhibition [3] of the same compound?
A: 0.38%

Q: And the inhibition [4]?
A: 1.15%

Q: What about the inhibition [5] of the same compound?
A: 3.21%

Q: And the inhibition [6]?
A: -1.6%

Q: And the inhibition [7]?
A: 0.24%

Q: And the inhibition [8]?
A: -1.24%

Q: And the inhibition [9]?
A: 0.17%

Q: What about the inhibition [10] of the same compound?
A: 0.73%
